Hit rate of the full screen: of about 3,400 compounds, about 840 (25%) were called active. Roughly 11% stayed inconclusive and do not appear here. Not all results are given here. Entries with a potency or affinity are not part of this list. A number with no mark means an inactive call.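 How the source made its calls: active means fitted half-maximal concentration of signal decrease at or below twice the sample's top tested concentration; inconclusive means flat curve between -70 and -30 percent, or poor fit; inactive means flat within 30 percent, signal rise, or potency above limit.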

This assay in a line: T. gondii growth inhibition with IFN-gamma, dose response, cell-based, ME49Luc, HeLa, luciferase, 72 h (AID 1259418). The following applies: T. gondii ME49Luc in IFN-y HeLa, hits give low values, -100% = high-dose IFN-γ control wells; at 19.5 µM unless noted.
`CCc1nc(OCC(=O)Nc2c(C)cc(C)cc2C)c2ccccc2n1`: the max activity is 7.02% [at 2.6 µM].
Then `Cc1ccc(CNC(=O)Nc2ccc(-c3nc(-c4ccccc4)co3)cc2)cc1`, with 90.3% [at 10 µM]; and `CN1C(=O)c2cc(NC(=O)Cc3cccs3)ccc2OC[C@H]2O[C@@H](CC(=O)NCc3ccc(-c4ccccc4)cc3)CC[C@@H]21`, with -7.79% [at 1.2 µM].
In the case of `Cc1oc(-c2ccccc2)nc1Cn1nnc(-c2nc(-c3ccccc3Br)no2)c1C` it was -8.57% [at 0.35 µM]; in that of `CC(=O)O[C@H]1C[C@@H](OC(C)=O)C(C)(C)C2C[C@@H](OC(C)=O)[C@@]3(C)C4=CC(=O)O[C@@H](c5ccoc5)[C@]4(C)CCC3[C@]21C` (some centres undefined), -9.83% [at 5 µM].
Then `Cc1ccc(CNC(=O)Nc2ccc(-c3nc(-c4ccc(C)cc4C)co3)cc2)cc1`, with 14.7% [at 0.16 µM].
With `CCCCC(=O)Nc1ccc(-c2nc(-c3cc(C)ccc3C)co2)cc1`, the max activity is -7.17% [at 5 µM].
On to `N#Cc1ccc(-c2ccc([C@H]3[C@@H](CO)N4C(=O)CNC[C@@H]34)cc2)cc1`, for which the max activity was 52.5%.
Then `O=C1CNC[C@@H]2[C@H](c3ccc(C#Cc4cccnc4)cc3)[C@H](CO)N12`, with 36.8%.
In the case of `O=C1CNC[C@@H]2[C@H](c3ccc(C#Cc4cccnc4)cc3)[C@@H](CO)N12` it was 42.6%.
Then `O=C1CC2C(CCN2Cc2ccc(F)cc2)N1CCN1CCOCC1` (centres undefined), with 15.6% [at 10 µM].
Take `Cc1ccc(-c2coc(-c3ccc(NC(=O)c4sccc4C)cc3)n2)c(C)c1`: the max activity is 14.5%.
Then `COC[C@H](N)C(=O)N1CCC(Cc2nnc(SC)n2C)CC1`, with 32.3%; and `Cc1nc(Cn2cnc(-c3nc(C(=O)NCc4cc(F)cc(F)c4)c4ccccn34)c2)cs1`, with -10.1%; and `Cc1ccc(C)c(-c2coc(-c3ccc(NC(=O)Nc4cccc(F)c4)cc3)n2)c1`, with 9.94% [at 2.6 µM].
Take `CC(C)Oc1ccc(NC(=O)c2nc3c(n2C(C)C)CCN(C(=O)c2ccccc2)C3)cc1`: the max activity was -6.92% [at 2.6 µM].
On to `Cc1ccc(-c2nc(Cn3nnc(-c4nc(-c5cccc(C(F)(F)F)c5)no4)c3C)c(C)o2)cc1`, for which the max activity is 13.1%.
Then `CCOC(=O)CSC1=Nc2ccccc2C2=NC(CC(=O)NCc3ccccc3OC)C(=O)N12` (centres undefined), with -7.6% [at 0.68 µM]; and `Cc1cccc(-c2nc(Cn3nnc(-c4nc(-c5cccnc5)no4)c3C)c(C)o2)c1`, with -5.69% [at 2.6 µM]; and `Cc1ccc(-c2coc(-c3ccc(NC(=O)c4cccc(F)c4)cc3)n2)cc1`, with 42.3%.
In the case of `O=C(Nc1ccc(-c2nc(-c3ccccc3)co2)cc1)c1ccc(F)cc1` it was 21.2% [at 1.35 µM]; in that of `O=C(Nc1ccc(-c2nc(-c3ccccc3)co2)cc1)c1ccccc1`, 74.5%.
In the case of `O=C(Nc1ccc(-c2nc(-c3ccccc3)co2)cc1)c1ccc(Cl)cc1` it was 21.8% [at 5 µM].
For `COc1ccc(-c2nc(Cn3nnc(-c4nc(-c5cccc(Cl)c5)no4)c3C)c(C)o2)cc1`, the max activity is -6.44% [at 0.35 µM].
Then `Cc1nc(CCNC(=O)C2CCN(S(=O)(=O)c3cc(F)ccc3F)CC2)cs1`, with 21.6% [at 2.6 µM]; and `Cc1ccc(C(=O)Nc2c(C(=O)N3CCN(c4ccccn4)CC3)[nH]c3ccccc23)cc1`, with -27.2%; and `O=C(Cc1cccc(F)c1)Nc1ccc(-c2nc(-c3ccccc3)co2)cc1`, with 16.9% [at 2.6 µM].
In the case of `Cc1ccc(-c2nc(Cn3nnc(-c4nc(-c5ccc(F)cc5)no4)c3C)c(C)o2)cc1` it was 22%.
Then `CCCC(=O)Nc1ccc(-c2nc(-c3cc(C)ccc3C)co2)cc1`, with -11.6% [at 1.35 µM]; and `COC[C@@H]1CCC[C@]12CN(S(=O)(=O)c1cccs1)CCO2`, with -9.83% [at 0.6 µM]; and `COCC12CCCOC1CCN(S(=O)(=O)c1cn(C)cn1)C2` (centres undefined), with 18.3%.
`CCSc1ccc(-c2sc(-c3ccc(F)cc3)nc2C)nn1`: the max activity was 31.6%.
Then `Cc1ccc2[nH]c(C(=O)NCc3ccccn3)c(NC(=O)c3ccc(Cl)cc3)c2c1`, with 27.1% [at 0.35 µM]; and `Cc1ccc2[nH]c(C(=O)N3CCN(c4ccccn4)CC3)c(NC(=O)c3ccc(F)cc3)c2c1`, with -13.6%.
With `Cc1ccc(C(=O)Nc2c(C(=O)NCc3cccnc3)[nH]c3ccc(C)cc23)cc1`, the max activity was 54.9% [at 2.6 µM].
Then `Cc1ccc(C(=O)Nc2c(C(=O)NCc3ccccn3)[nH]c3ccccc23)cc1`, with -2.99% [at 0.35 µM]; and `O=C(Nc1c(C(=O)NCc2ccccn2)[nH]c2ccccc12)c1ccc(Cl)cc1`, with 9.23% [at 1.35 µM]; and `Cc1cccc(C(=O)Nc2c(C(=O)NCc3ccccn3)[nH]c3ccc(C)cc23)c1`, with 14.8% [at 10 µM].
Then `Cc1ccc2[nH]c(C(=O)NCc3cccnc3)c(NC(=O)c3ccc(Cl)cc3)c2c1`, with -12% [at 10 µM].
Take `Cc1cccc(C(=O)Nc2c(C(=O)NCc3cccnc3)[nH]c3ccc(C)cc23)c1`: the max activity is 28.1% [at 5 µM].
In the case of `Cc1ccc2c(c1C)-n1cccc1C1(CCN(C(=O)Cc3cccs3)CC1)N2` it was 6.55% [at 0.16 µM]; in that of `COc1ccc(-c2nc(Nc3cccc(Cl)c3C)c3ccccc3n2)cc1`, 25.3%.
Then `Cc1ccc(-c2coc(-c3ccc(NC(=O)Nc4cccc(Br)c4)cc3)n2)cc1`, with 22.7% [at 0.16 µM]; and `Cc1ccccc1-c1noc(-c2nnn(Cc3nc(-c4cccc(Cl)c4)oc3C)c2C)n1`, with -11.4% [at 0.16 µM].
Consider `Cc1cc(C2CCCN2Cc2cn(C(C)C)c3ccccc23)on1` (centres undefined), for which the max activity was 5.01%.
In the case of `Cc1noc(C)c1C1CCCN1Cc1cn(C(C)C)c2ccccc12` (centres undefined) it was 17.5% [at 10 µM]; in that of `Clc1ccc(CSc2nc(NC3CCCCC3)c3ccccc3n2)cc1`, 26.1% [at 2.6 µM]; in that of `CC(C)c1ccc(S(=O)(=O)N2CCC3(CC2)NCCN=C3NC2CCCCC2)cc1`, 20% [at 0.16 µM].
For `CC(C)c1ccc(S(=O)(=O)N2CCC3(CC2)NCCN=C3NC2CCCC2)cc1`, the max activity is -14.4% [at 10 µM].
`CC(C)c1ccc(S(=O)(=O)N2CCC3(CC2)NCCN=C3NC2CCCCCC2)cc1`: the max activity was 17.1% [at 0.16 µM].
In the case of `Cc1ccc(-c2coc(-c3ccc(NC(=O)Nc4ccc(Cl)cc4)cc3)n2)cc1` it was 13.9% [at 0.16 µM]; in that of `Cc1ccc(C)c(-c2coc(-c3ccc(NC(=O)Nc4ccc(C)c(F)c4)cc3)n2)c1`, 15%.
In the case of `CCc1ccccc1Nc1ncnc2c1cnn2-c1ccc(OC)cc1` it was 48.9%.
Then `Clc1ccc(-c2nc(N3CCN(c4ccccn4)CC3)c3ccccc3n2)cc1`, with -23.4% [at 1.35 µM]; and `COc1ccc(-c2nc(NCc3cccc(OC)c3)c3ccccc3n2)cc1`, with 17.2%.
For the molecule `CCc1ccccc1NC(=O)N1CCN(Cc2nc(-c3ccc(C)cc3)oc2C)CC1`, the max activity was 29.1% [at 10 µM].
Consider `COc1ccc(-c2nc3c(s2)CN(C(=O)Nc2ccc(Cl)cc2)CC3)cc1OC`, for which the max activity is 10.2% [at 0.16 µM].
Then `CCOC(=O)CSC1=Nc2ccccc2C2=NC(CC(=O)NC3CCCCC3)C(=O)N12` (centres undefined), with -18.7% [at 10 µM]; and `O=C1CCc2cc(S(=O)(=O)NCc3cccs3)cc3c2N1CCC3`, with 24.5%; and `CC1Cc2ccccc2N1S(=O)(=O)c1cc2c3c(c1)CCC(=O)N3CCC2` (centres undefined), with -11.1% [at 0.35 µM].
In the case of `O=C1CCc2cc(S(=O)(=O)N3CCCc4ccccc43)cc3c2N1CCC3` it was -12% [at 0.35 µM]; in that of `O=C1CCc2cc(S(=O)(=O)NCc3ccccc3Cl)cc3c2N1CCC3`, 22.6% [at 2.6 µM]; in that of `O=C1CCc2cc(S(=O)(=O)N3CCC(Cc4ccccc4)CC3)cc3c2N1CCC3`, 11.4% [at 1.35 µM].
Then `O=C1CCc2cc(S(=O)(=O)NCCC(c3ccccc3)c3ccccc3)cc3c2N1CCC3`, with 9.16%; and `Cc1ccc(C2=NC3(CCN(CC(=O)Nc4c(C)cccc4C)CC3)NC2=O)cc1`, with 10.4% [at 0.16 µM].
On to `COc1ccc2c(c1)NC1(CCN(C(=O)CCC3CCCC3)CC1)c1cccn1-2`, for which the max activity was 10.2% [at 0.16 µM].
Then `COc1ccc(C)cc1NC(=O)N1CCc2nc(-c3ccc(C)cc3)sc2C1`, with -14.6% [at 0.16 µM]; and `CCOc1ccc(CCNc2nc(-c3ccc(OC)cc3)nc3ccccc23)cc1`, with -9.19% [at 0.35 µM].
In the case of `CCc1cc2c(N3CCC(C(N)=O)(N4CCCCC4)CC3)ncnc2s1` it was -27.2%.
In the case of `CCOC(=O)CCNC(=O)Nc1ccc(-c2nc(-c3ccccc3)co2)cc1` it was -13.1% [at 1.35 µM].
As for `COC(=O)c1ccc(NC(=O)COc2nc(C)nc3ccccc23)cc1`, the max activity is 16% [at 2.6 µM].
In the case of `O=C(c1ccco1)N1CCN(c2nc(-c3ccc(Cl)cc3)nc3ccccc23)CC1` it was 16.5% [at 0.35 µM]; in that of `O=C(c1ccco1)N1CCC2(CC1)Nc1cc(F)ccc1-n1cccc12`, 7.86% [at 0.16 µM]; in that of `Cc1ccc2c(c1C)-n1cccc1C1(CCN(C(=O)c3ccc(Cl)cc3)CC1)N2`, -11.9% [at 0.16 µM].

(Values after PubChem BioAssay AID1259418 (Broad Institute, 2018).)
